# Test results: PubChem BioAssay (NCATS)
# Inconclusive results are not listed. Values without a mark were called inactive. The call rests on the fitted dose curve; in most records, active means well fitted cell-killing curve with a large enough effect; inconclusive means small, poorly fitted or top-dose-only effect, or effect the other way; inactive means flat fitted curve, though single readings scatter.
# Test system: CAOV3
# Experiment: Primary qHTS to identify gynecologic anti-cancer compounds using libraries of approved drugs and bioactive compounds (AID 1345084); further: nearly all actives have a fitted effect of over 55% in size
# Settings: Gynecologic cancer cell panel viability, ATPlite luminescence, 48 h; series mostly up to 57.5 µM; activity change, negative = cytotoxicity: at the top concentration
# Summary of the method: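 ATP-based viability (ATPlite), 1,000 cells/well, 16 h pre-incubation, 48 h compound at 37 C, 5% CO2, 15 min RT before read.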
# On the % scale 0 is the no-effect control and ±100 the full control effect.
row,Compound,"activity change, negative = cytotoxicity"
1,N#Cc1cccc(C(=O)Nc2cc(-c3ccccc3)nn2-c2ccccc2)c1,0.219%
2,O=C(Nc1ccc(C(F)(F)F)cn1)N1CCN(c2ncccc2C(F)(F)F)CC1,-6.47%
3,O=C(Nc1ccccc1C(=O)NC1CCCCNC1=O)c1cc2ccccc2s1 (centres undefined),6.48%
4,CCCCCCOC(=O)/N=C(\N)c1ccc(NCc2nc3cc(C(=O)N(CCC(=O)OCC)c4ccccn4)ccc3n2C)cc1,11.6%
5,CC[C@H]1CN(c2nc(N)c(C(N)=O)nc2Cl)CCN1C1CCN(Cc2ccc(Cl)cc2)CC1,32.4%
6,CC(C)=CCc1cc2c(cc1O)OC[C@H]1c3ccc(O)cc3O[C@@H]21,-8.22% [at 38.5 µM]
7,Cc1c(C(=O)NCc2cccnc2)nn(-c2ccc(Cl)cc2Cl)c1-c1ccc(Cl)cc1,3.18%
8,C=C1C(OC2OC(CO)C(O)C(O)C2O)CC2C(C)(C)C(O)CCC2(C)C1CC/C(C)=C\COC(=O)CC(=O)O (centres undefined),-6.8% [at 25.3 µM]
9,C=CC1(C)CC(O)C(C(=C)C(=O)OC)C(O)C1C(=C)CO (centres undefined),-8.2%
10,Cn1cc(-c2ccc(F)c(C(F)(F)F)c2)nc1C1CCN(c2ncnc3[nH]ncc23)CC1,-21.2% [at 25.3 µM]
11,Cc1ccccc1CN1CCn2c1nc1c(c2=O)CN(Cc2ccccc2)CC1,27.3%
12,Cc1cc(-c2ncc(-c3cccnc3)cc2/C=C/c2ccccc2)cnc1-c1cccnc1,15.8%
13,Cc1cnn(-c2ccccc2)c1NC(=O)COCc1ccccc1,3.29%
14,OC(CC1c2ccccc2-c2cncn21)C1CCCCC1 (centres undefined),-9.81%
15,Nc1nc2c(s1)CCN(Cc1ccc(Cl)cc1)CC2,14%
16,COc1ccc(CCN(C)CCCOc2nsc(-c3ccccc3)n2)cc1OC,-15.3%
17,COc1cc(O)cc(OC2OC(CO)C(O)C(O)C2O)c1 (centres undefined),6%
18,Cc1cc(C)cc(-c2cnc3cc(Cl)c(-c4cccc(O)c4)cc3c2OCCCN)c1,10.9%
19,N[C@@H]1c2cccnc2[C@H](OC(=O)N2CCC(n3c(=O)[nH]c4ncccc43)CC2)CC[C@H]1c1cccc(F)c1F,3.01%
20,CNCc1cc(-c2ccccc2F)n(S(=O)(=O)c2cccnc2)c1,6.21%

row,Compound,"activity change, negative = cytotoxicity"
1,COc1c2c(c(C)c3c1C(=O)OC3)O[C@@]1(C)C[C@@H](OC(C)=O)[C@]34O[C@](OC)(CC[C@]3(C)[C@H]1C2)OC4(C)C,-5.86% [at 25.3 µM]
2,O=C(N[C@H](Cc1cscn1)C(=O)N[C@@H](CC1CCCCC1)[C@@H](O)[C@@H](O)C1CC1)c1nc2ccccc2[nH]1,0.428%
3,O=C(COc1ccc2ccccc2c1Br)Nc1cccnc1,11.6%
4,C=C(CCC1C(C)(O)CCC2C(C)(C)C(O)CCC12C)C(O)CO (centres undefined),-3.95% [at 38.5 µM]
5,C=CCC1=C[C@]2(OC)[C@H](C)[C@@H](c3ccc4c(c3)OCO4)O[C@]2(OC)CC1=O,-3.45% [at 38.5 µM]
6,C[C@H]1CC[C@@]2(OC1)O[C@H]1CC3[C@@H]4CC[C@@H]5C[C@@H](O[C@@H]6O[C@H](CO)[C@@H](O[C@@H]7O[C@H](CO[C@@H]8OC[C@@H](O)[C@H](O)[C@H]8O)[C@@H](O[C@@H]8O[C@H](CO)[C@H](O)[C@H](O)[C@H]8O)[C@H](O)[C@H]7O)[C@H](O)[C@H]6O)CC[C@]5(C)C4CC[C@]3(C)[C@H]1[C@@H]2C (some centres undefined),0.154% [at 11.6 µM]
7,C[C@@H](NC(=O)C(=O)c1c[nH]c2ccc([N+](=O)[O-])cc12)c1ccccc1,-5.83%
8,Cc1[nH]c2ccccc2c1CCNC(=O)c1cccs1,-1.28%
9,C#CCCCn1cc(-c2cccc3c2N[C@H](C)CC(=O)N3)cn1,-4.55%
10,O=C(NC1CCC1)c1ccc(C#Cc2cccc(F)c2)nc1,-6.78%
11,O=C(O)c1cccc(-c2ccc(-c3cn(C(=O)N4CCCCC4Cc4ccccc4)nn3)cc2)c1 (centres undefined),-23.7%
12,COC1C(OC(=O)/C=C/C=C/C=C/C=C/C(=O)O)CCC2(CO2)C1C1(C)OC1CC=C(C)C (centres undefined),-22.9% [at 25.3 µM]
13,Cc1cc2c(cc1N1C(=O)c3cccc4c(CCCO)ccc(c34)C1=O)n(C)c(=O)n2C,-31.3% [at 25.3 µM]
14,O=C(NCC(=O)N1CCCC1)Nc1ccc2cnccc2c1,15.3%
15,CC(C)(C)c1ccc(C(=O)Nc2cn3cc(-n4ccnc4)ccc3n2)cc1,-10.5%
16,O=S1(=O)CCN(Cc2cc(NCC3CCOCC3)c3[nH]c(-c4ccccc4)cc3c2)CC1,-24.8%
17,NS(=O)(=O)c1ccc(N2N=C(c3ccccc3)CC2c2ccccc2)cc1 (centres undefined),19.4%
18,CCc1ccccc1OC[C@@H](O)CN[C@H]1CCCc2ccccc21,3.23%
19,C=C1/C(=C/C=C2\CCC[C@]3(C)[C@@H]([C@H](C)/C=C/[C@H](O)C4CC4)CC[C@@H]23)C[C@@H](O)C[C@@H]1O,14.4%
